According to the supplement of paper PMC13380429:
A number with no mark means an inactive call.

System: Vero E6 infected with SARS-CoV-2
Assay: inhibition of SARS-CoV-2 cytopathic effect; higher = more antiviral protection, active = above 15
Conditions: 48 h

In the case of `Cc1ccc(NC(=O)c2cccc(C(C)(C)C#N)c2)cc1Nc1ccc2ncn(C)c(=O)c2c1`, the “inhibition of SARS-CoV-2 cytopathic effect” value (from here on “inhibition”) (1 nM) is reported as 1.24%, the “inhibition” value (8.33 nM) is reported as 2.77% and the “inhibition” value (100 nM) is reported as -0.67%. The “inhibition” value (833.33 nM) was -2.75% and the “inhibition” value (10000 nM) was -1.17%.
For `[N-]=[N+]=N[C@]1(CO)O[C@@H](n2ccc(N)nc2=O)[C@H](O)[C@@H]1O`, the “inhibition” value (1 nM) was -1.63%, the “inhibition” value (8.33 nM) was 0.795% and the “inhibition” value (100 nM) was 0.87%. For the same compound, the “inhibition” value (833.33 nM) was 1.03% and the “inhibition” value (10000 nM) was -0.005%.
`CCO[C@@H](Cc1ccc(OCCn2c(C)ccc2-c2ccc(SC)cc2)cc1)C(=O)O` [saroglitazar] was tested, and the “inhibition” value (1 nM) was 1%, the “inhibition” value (8.33 nM) was -0.85% and the “inhibition” value (100 nM) was -1.26%. The “inhibition” value (833.33 nM) was 0.64% and the “inhibition” value (10000 nM) was 1.31%.
For `CCOc1nc2cccc(C(=O)OCc3oc(=O)oc3C)c2n1Cc1ccc(-c2ccccc2-c2noc(=O)[nH]2)cc1` [azilsartan-medoxomil], the “inhibition” value (1 nM) was 0.24%, the “inhibition” value (8.33 nM) was 1.14% and the “inhibition” value (100 nM) was 2.01%. For the same compound, the “inhibition” value (833.33 nM) was 1.93% and the “inhibition” value (10000 nM) was -0.28%.
`c1ccc(-c2n[nH]c3c2oc2ccccc23)cc1` was tested, and the “inhibition” value (1 nM) was -0.45%, the “inhibition” value (8.33 nM) was -5.74% and the “inhibition” value (100 nM) was 1%. For the same compound, the “inhibition” value (833.33 nM) was 2.4% and the “inhibition” value (10000 nM) was -0.82%.
In the case of `CC(C)c1ccc(C(=O)c2cccs2)c(SCCCCCCCCN(C)C)n1`, the “inhibition” value (1 nM) is reported as -1.33%, the “inhibition” value (8.33 nM) is reported as 0.45% and the “inhibition” value (100 nM) is reported as 2.39%. For the same compound, the “inhibition” value (833.33 nM) was 1.71% and the “inhibition” value (10000 nM) was 68.5% (active).
In the case of `OC(CN1CCN(c2cccc(Cl)c2)CC1)C(c1ccccc1)c1ccccc1` (stereo not given), the “inhibition” value (1 nM) is reported as 2.69%, the “inhibition” value (8.33 nM) is reported as 4.95% and the “inhibition” value (100 nM) is reported as 2.68%. The “inhibition” value (833.33 nM) was 1.94% and the “inhibition” value (10000 nM) was 3.63%.
For `CC(C)(C)C#Cc1cc(N(C(=O)[C@H]2CC[C@H](C)CC2)[C@H]2CC[C@@H](O)CC2)c(C(=O)O)s1`, the “inhibition” value (1 nM) was 1.62%, the “inhibition” value (8.33 nM) was 2.19% and the “inhibition” value (100 nM) was -0.17%. For the same compound, the “inhibition” value (833.33 nM) was 1.33% and the “inhibition” value (10000 nM) was 1.51%.
In the case of `COc1ccc(C(C)(C)C)cc1CN[C@H]1C2CCN(CC2)[C@H]1C(c1ccccc1)c1ccccc1` [maropitant], the “inhibition” value (1 nM) is reported as 2.55%, the “inhibition” value (8.33 nM) is reported as 0.73% and the “inhibition” value (100 nM) is reported as -1.99%. For the same compound, the “inhibition” value (833.33 nM) was -1.66% and the “inhibition” value (10000 nM) was 12.5%.
`CCC(CC)CC1(C(=O)Nc2ccccc2SC(=O)C(C)C)CCCCC1` [dalcetrapib] was tested, and the “inhibition” value (1 nM) was -1.76%, the “inhibition” value (8.33 nM) was -0.46% and the “inhibition” value (100 nM) was -1.34%. For the same compound, the “inhibition” value (833.33 nM) was -4.44% and the “inhibition” value (10000 nM) was -2.5%.
For `Cc1cnc(Nc2ccc(OCCN3CCCC3)cc2)nc1Nc1cccc(S(=O)(=O)NC(C)(C)C)c1` [fedratinib], the “inhibition” value (1 nM) was -3.17%, the “inhibition” value (8.33 nM) was 1.42% and the “inhibition” value (100 nM) was -0.42%. For the same compound, the “inhibition” value (833.33 nM) was -3.59% and the “inhibition” value (10000 nM) was -18.4%.
In the case of `C#C[C@]1(O)C=C[C@H]2[C@@H]3CCC4=CC(=O)CC[C@@H]4[C@H]3CC[C@@]21CC` [gestodene], the “inhibition” value (1 nM) is reported as 0.01%, the “inhibition” value (8.33 nM) is reported as 1.99% and the “inhibition” value (100 nM) is reported as -0.48%. The “inhibition” value (833.33 nM) was -1.22% and the “inhibition” value (10000 nM) was 1.3%.
In the case of `C=CC(=O)Nc1cccc(Oc2nc(Nc3ccc(N4CCN(C)CC4)cc3)nc3ccsc23)c1` [olmutinib], the “inhibition” value (1 nM) is reported as -1.91%, the “inhibition” value (8.33 nM) is reported as 3.26% and the “inhibition” value (100 nM) is reported as 11.6%. For the same compound, the “inhibition” value (833.33 nM) was -12% and the “inhibition” value (10000 nM) was -10.1%.
With `C=C1CC[C@H](O)C/C1=C/C=C1\CCC[C@]2(C)[C@@H]([C@H](C)CCCC(C)(C)O)CC[C@@H]12` [calcifediol] the “inhibition” value (1 nM) was 0.8%, the “inhibition” value (8.33 nM) was -2.15% and the “inhibition” value (100 nM) was -3.43%. The “inhibition” value (833.33 nM) was -0.54% and the “inhibition” value (10000 nM) was 0.11%.
With `O=C1c2c(O)cccc2C([C@@H]2O[C@H](CO)[C@@H](O)[C@H](O)[C@H]2O)c2cc(CO)cc(O)c21` (stereo not given in full) [aloin] the “inhibition” value (1 nM) was -0.62%, the “inhibition” value (8.33 nM) was 0.1% and the “inhibition” value (100 nM) was -0.43%. For the same compound, the “inhibition” value (833.33 nM) was 1.27% and the “inhibition” value (10000 nM) was 1.29%.
`CCN(CC)S(=O)(=O)c1ccc(C(=O)O)cc1` [etebenecid] was tested, and the “inhibition” value (1 nM) was -3.2%, the “inhibition” value (8.33 nM) was 1.54% and the “inhibition” value (100 nM) was 0.48%. The “inhibition” value (833.33 nM) was 1.89% and the “inhibition” value (10000 nM) was 2.73%.
With `CN1CCC[C@@H]1CCO[C@](C)(c1ccccc1)c1ccc(Cl)cc1` [clemastine] the “inhibition” value (1 nM) was 3.3%, the “inhibition” value (8.33 nM) was 4.37% and the “inhibition” value (100 nM) was 2.07%. For the same compound, the “inhibition” value (833.33 nM) was 0.78% and the “inhibition” value (10000 nM) was 0.68%.
In the case of `CS[C@H]1SC[C@H]2C(=O)N(C)[C@@H](C(C)C)C(=O)OC[C@@H](NC(=O)c3cnc4ccccc4n3)C(=O)N[C@@H](C)C(=O)N(C)[C@@H]1C(=O)N(C)[C@@H](C(C)C)C(=O)OC[C@@H](NC(=O)c1cnc3ccccc3n1)C(=O)N[C@@H](C)C(=O)N2C` [echinomycin], the “inhibition” value (1 nM) is reported as 2%, the “inhibition” value (8.33 nM) is reported as -4.69% and the “inhibition” value (100 nM) is reported as -19.9%. For the same compound, the “inhibition” value (833.33 nM) was -17.1% and the “inhibition” value (10000 nM) was -27%.
